This is part of a sample that, as a whole, favours compounds with a hit. Of some 79,000 tested, about 15% had one in any assay. Active and inactive are the calls of the source. No stated cut-off is given here; in the data, active means growth inhibition above about 70%; inactive means the rest.
Experiments:
[1] = NCI Yeast Anticancer Drug Screen. Data for the rad52 strain (AID 147);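 further: 0% = growth of vehicle-treated control cultures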; conditions: S. cerevisiae rad52 mutant growth inhibition, hits give high values
In short: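 The repair-mutant yeast strain was incubated with compounds, then growth was read and inhibition derived relative to vehicle.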

[2] = NCI Yeast Anticancer Drug Screen. Data for the wt1 strain (AID 149);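 further: 0% = growth of vehicle-treated wt1 cultures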; conditions: S. cerevisiae wt1 strain (SPY 50644) growth inhibition, hits give high values
In short: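 Readout: yeast growth inhibition, normalised to vehicle controls, in the wt1 strain exposed to test compounds.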

[3] = NCI Yeast Anticancer Drug Screen. Data for the rad50EPP+ strain (AID 151);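 further: 0% = growth of vehicle-treated control cultures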; conditions: S. cerevisiae rad50 mutant strain, hits give high values
In short: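 Vehicle-normalised growth inhibition; rad50EPP+ yeast strain, altered in DNA damage repair, compound-treated.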

[4] = NCI Yeast Anticancer Drug Screen. Data for the mgt1 strain (AID 153); conditions: S. cerevisiae mgt1 mutant growth inhibition, hits give high values
In short: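 Vehicle-normalized growth inhibition is determined in mgt1 yeast, a strain selected for a defined alteration in DNA repair or cell cycle control.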

[5] = NCI Yeast Anticancer Drug Screen. Data for the rad50 strain (AID 155);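 further: 0% = growth of vehicle-only cultures of the same strain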; conditions: S. cerevisiae rad50 strain growth inhibition, hits give high values
In short: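 Compounds were tested on a yeast strain with an engineered DNA damage repair alteration; the reported value is growth inhibition normalised to vehicle treatment.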

[6] = NCI Yeast Anticancer Drug Screen. Data for the mec2-1 strain (AID 157); conditions: S. cerevisiae mec2-1 strain, hits give high values
In short: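 Mutant yeast (mec2-1) grown with compound; growth inhibition relative to vehicle control reported.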

[7] = NCI Yeast Anticancer Drug Screen. Data for the rad14 strain (AID 159);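 further: 0% = growth of vehicle-treated control cultures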; conditions: S. cerevisiae rad14 strain growth inhibition, hits give high values
In short: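 Compound-treated yeast with a defined DNA-repair lesion; growth inhibition normalised to vehicle-treated cultures.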

[8] = NCI Yeast Anticancer Drug Screen. Data for the sgs1 mgt1 strain (AID 161);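 further: 0% = growth of cultures given vehicle only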; conditions: S. cerevisiae sgs1 mgt1 strain, hits give high values
In short: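 Compounds are added to genetically altered yeast, and growth is compared with cultures given vehicle alone to give percent inhibition.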

[9] = NCI Yeast Anticancer Drug Screen. Data for the CLN2oe strain (AID 163);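 further: 0% = growth of vehicle-only control cultures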; conditions: S. cerevisiae CLN2oe strain, hits give high values
In short: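 Compounds are applied to yeast harbouring a defined cell-cycle control change; reduced growth compared with vehicle-treated controls gives the value.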

[10] = NCI Yeast Anticancer Drug Screen. Data for the cln2 rad14 strain (AID 165);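 further: 0% = growth equal to vehicle treated cultures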; conditions: S. cerevisiae cln2 rad14 strain, hits give high values
In short: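 Readout is yeast growth inhibition versus vehicle-treated controls, using a strain with cln2 and rad14 alterations exposed to compound.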

[11] = NCI Yeast Anticancer Drug Screen. Data for the bub3 strain (AID 167); conditions: S. cerevisiae bub3 mutant strain, hits give high values
In short: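 Growth of a checkpoint-deficient yeast mutant is measured after compound exposure. Values represent inhibition relative to vehicle.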

[12] = NCI Yeast Anticancer Drug Screen. Data for the wt2 strain (AID 169);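 further: 0% = growth of vehicle-treated yeast cultures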; conditions: S. cerevisiae wt2 strain growth inhibition, hits give high values
In short: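 Against vehicle-treated controls, the growth of yeast exposed to each compound was compared, and the inhibition was recorded.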

[13] = NCI Yeast Anticancer Drug Screen. Data for the mlh1 strain (AID 171);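 further: 0% = growth of vehicle-treated control cultures of the same strain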; conditions: S. cerevisiae mlh1 strain growth inhibition, hits give high values
In short: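 Measured: yeast growth. Reference: vehicle-treated controls. Organism: strain with a defined alteration affecting DNA damage repair or cell cycle control, treated with compound.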

[14] = NCI Yeast Anticancer Drug Screen. Data for the sgs1 strain (AID 173);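 further: 0% = growth of vehicle-only control cultures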; conditions: S. cerevisiae sgs1 mutant, hits give high values
In short: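 Each compound was added to cultures of the altered yeast strain. Growth was recorded, and inhibition was derived by comparison with vehicle controls.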

[15] = NCI Yeast Anticancer Drug Screen. Data for the mlh1 rad18 strain (AID 175); conditions: S. cerevisiae mlh1 rad18 strain growth inhibition, hits give high values
In short: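 Genetically defined yeast (DNA repair-deficient) exposed to compounds; growth inhibition determined relative to vehicle.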

[16] = NCI Yeast Anticancer Drug Screen. Data for the rad18 strain (AID 177); conditions: S. cerevisiae rad18 mutant growth inhibition, hits give high values
In short: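 Vehicle-treated cultures served as the baseline for scoring compound-induced growth inhibition in DNA-repair-mutant yeast.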

[17] = at 5.0 µM (retest, dose inferred, filed as 0.5)
[18] = at 50.0 µM (retest, dose inferred, filed as 5.0)

Measured: growth inhibition

NC(=O)C(=O)NNc1ccccc1
inactive: [1]; at 1.2 µM 4% | [1]; at 3.7 µM 12% | [1]; at 11.0 µM 39% | [2]; at 1.2 µM 3% | [2]; at 3.7 µM 13% | [2]; at 11.0 µM 45% | [2]; at 33.0 µM 57% | [3]; at 1.2 µM 9% | [3]; at 3.7 µM 29% | [3]; at 11.0 µM 60% | [4]; at 1.2 µM 5% | [4]; at 3.7 µM 10% | [4]; at 11.0 µM 28% | [5]; at 1.2 µM 1% | [5]; at 3.7 µM 6% | [5]; [17] 9% | [5]; at 11.0 µM 31% | [5]; [18] 49% | [6]; at 1.2 µM 0% | [6]; at 3.7 µM 6% | [6]; [17] -1% | [6]; at 11.0 µM 48% | [6]; [18] 4% | [7]; at 1.2 µM 1% | [7]; at 3.7 µM 0% | [7]; at 11.0 µM 13% | [7]; at 33.0 µM 66% | [8]; [17] 8% | [9]; at 1.2 µM -3% | [9]; at 3.7 µM 4% | [9]; at 11.0 µM 41% | [9]; at 33.0 µM 67% | [10]; [17] 9% | [10]; [18] 32% | [11]; at 1.2 µM -3% | [11]; at 3.7 µM 6% | [11]; [17] 27% | [11]; at 11.0 µM 64% | [11]; [18] 66% | [12]; at 1.2 µM 3% | [12]; at 3.7 µM 13% | [12]; at 11.0 µM 34% | [12]; at 33.0 µM 60% | [13]; at 1.2 µM 3% | [13]; at 3.7 µM 5% | [13]; at 11.0 µM 31% | [14]; at 1.2 µM 3% | [14]; at 3.7 µM 14% | [14]; at 11.0 µM 59% | [15]; [17] 45% | [16]; at 1.2 µM 6% | [16]; at 3.7 µM 17% | [16]; at 11.0 µM 65%
active: [1]; at 33.0 µM 85% | [1]; at 100.0 µM 98% | [2]; at 100.0 µM 94% | [3]; at 33.0 µM 85% | [3]; at 100.0 µM 96% | [4]; at 33.0 µM 76% | [4]; at 100.0 µM 97% | [5]; at 33.0 µM 75% | [5]; at 50.0 µM 95.5% | [5]; at 100.0 µM 97% | [6]; at 33.0 µM 81% | [6]; at 50.0 µM 83.8% | [6]; at 100.0 µM 97% | [7]; at 100.0 µM 98% | [8]; [18] 78% | [8]; at 50.0 µM 90.5% | [9]; at 100.0 µM 96% | [10]; at 50.0 µM 80.8% | [11]; at 33.0 µM 95% | [11]; at 50.0 µM 92.2% | [11]; at 100.0 µM 97% | [12]; at 100.0 µM 97% | [13]; at 33.0 µM 75% | [13]; at 100.0 µM 98% | [14]; at 33.0 µM 92% | [14]; at 100.0 µM 98% | [15]; [18] 89% | [15]; at 50.0 µM 82.7% | [16]; at 33.0 µM 92% | [16]; at 100.0 µM 97%

Source: PubChem BioAssay (NCI)
